Sampled rows, rich in hits. Any-hit rate of the full collection: about 1.1%.
LRH-1 inv ag: NR5A2 inverse agonism in reporter assay | HEK293T StAR-luciferase reporter, LRH-1 transfected, 24 h | inhibition, % at 3.6 µM | hit rate 0.13% among 360,000 | O00482;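 active means inhibition above the mean inhibition of all tested compounds plus 3 SD, cut at about 73% in these data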;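 further: 0% = DMSO wells and 100% = reporter-only cells lacking LRH-1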
NCOA3 inh: inhibitors of human steroid receptor coactivator 3 (SRC3). inhibition, % at 3.6 µM. HEK293 GAL4-SRC3 luciferase reporter, luminescence. Q9Y6Q9. hit rate 0.17% among 360,000;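 active means inhibition above a per-campaign cutoff, the mean of all compounds plus 3 SD, cut at about 60% in these data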;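 further: 0% = DMSO-treated cells and 100% = gossypol-treated cells at 36 µM; higher means less SRC3-driven luciferase light from the GAL4 reporter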
NCOA1 inh: inhibits human SRC1 coactivator. Q15788. HEK293 GAL4-SRC1 luciferase reporter, luminescence. inhibition, % at 3.6 µM. hit rate 0.12% among 360,000. AID 588354;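 active means inhibition above the campaign mean plus 3 SD, with each screening campaign given its own cutoff, cut at about 60% in these data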;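 further: 0% = DMSO treated cells and 100% = gossypol at 36 µM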
Shn3 inh set2: inhibitors of Schnurri-3 3'UTR reporter in osteoblasts. Clone20 osteoblast Shn3 3'UTR firefly luciferase, 24 h. inhibition, % at 12.5 µM. hit rate 0.52% among 360,000;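 active means mean inhibition of at least 75% with every replicate also reaching 75%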;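 further: 0% = median of neutral control wells and 100% = pilot-screen positive control compound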
Gli-Sufu antag: blocks Gli-Sufu signaling in a luciferase reporter; Sufu-KO-LIGHT fibroblasts, Gli luciferase reporter luminescence; inhibition, % at 5 µM; hit rate 0.74% among 340,000; AID 588413;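 active means inhibition above about 55%, limit read from the data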;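 further: 0% = DMSO-treated cells and 100% = wells with medium but no cells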
NCOA2 inhibitor: inhibits human steroid receptor coactivator 2; inhibition, % at 9 µM; Q15596; HEK293 GAL4-SRC2 luciferase reporter, luminescence; hit rate 0.17% among 370,000; AID 651957;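 active means inhibition above the mean inhibition of all tested compounds plus 3 SD, set per campaign, cut at about 52% in these data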;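 further: 0% = DMSO treated cells and 100% = cells given Gossypol at 36 µM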
Active calls of the source: *; / = no result given; ! = repeats disagree.

SMILES | LRH-1 inv ag | NCOA3 inh | NCOA1 inh | Shn3 inh set2 | Gli-Sufu antag | NCOA2 inhibitor
Cc1ccc(CS(=O)(=O)c2ncc(Cl)c(C(=O)Nc3ccc(OC(F)F)cc3)n2)cc1 | 17 | -18 | -80 | 94* | -4 | 37
O=C(N/N=C/c1c(O)ccc2ccccc12)C(=O)N1CCCC1 | 26 | 26 | 24 | 82* | / | 14
COc1ccc(/C=C/C(=O)c2cc(F)ccc2OC(=O)c2ccc(OC)c(OC)c2)cc1OC | -12 | 11 | 19 | -10 | 0 | -21
O=C(Nc1ccc(N2CCCCC2)cc1)c1ccccn1 | 60 | 71* | 64* | 76 | 64* | /
C=CCN1C(=O)[C@H](CC(=O)NCc2cccs2)[C@@]2(C(=O)OCC)CCCC=C12 | / | / | / | / | / | 2
O=C(Nc1ccc(OCc2ccccc2Cl)cc1)c1cccnc1 | 16 | 21 | 24 | 41 | 22 | 67*
COc1ccc(NC(=O)NC2CCN(S(=O)(=O)c3ccc(F)cc3)CC2)cc1OC | / | / | / | / | / | -26
Nc1ncnc2c1c(-c1ccc(Oc3ccccc3)cc1)cn2C1CCCC1 | -6 | 4 | -3 | 90* | 43 | 1
O=C1CC(Sc2nnnn2-c2ccccc2)C(=O)N1c1cccc(Cl)c1 (stereo unspecified) | -2 | -8 | -2 | 90* | -10 | -15
Cc1ccc(S(=O)(=O)NCC2CCCO2)cc1 (stereo unspecified) | -3 | 2 | -6 | 19 | / | -53
COc1ccc(C(=O)C2(C(=O)Nc3cc(C)cc(C)c3)CC(c3ccccc3C(F)(F)F)=NO2)cc1 (stereo unspecified) | / | / | / | / | / | 11
COc1cccc(/C=N/Nc2ccc(S(=O)(=O)O)cc2)c1O | -4 | -6 | 8 | -1 | -9 | 6
O=C1C(=Cc2ccc(Cl)cc2)Cc2ccccc21 | 1 | / | / | / | / | -1
N#C/C(=C/c1ccc(N2CCCCCC2)o1)c1ccc(Cl)cc1 | 13 | -11 | -15 | 96* | -30 | /
COc1ccc2[nH]c(C(=O)N/N=C/c3ccc(O)cc3O)cc2c1 | 19 | 53 | 15 | 89* | 41 | 20
Nc1ccc(C(=O)NN2C(=O)[C@H](Cl)C2c2ccc(Cl)cc2)cc1 (stereo partly specified) | 44 | -30 | -12 | 99* | 10 | 14
Cc1ccc(NC2=C/C(=N/S(=O)(=O)c3cccs3)c3ccccc3C2=O)cc1 | -101 | 73* | -66 | 97* | 60* | -72
N#Cc1c(N)n(C2OC(CO)C(O)C2O)c2ncnc(N)c12 (stereo unspecified) | 95* | 85* | 83* | 65 | -113 | 55*
CCCC(=O)N(C1CC(C)C(C#N)(C#N)C1(C#N)C#N)N(C)C (stereo unspecified) | 4 | 16 | -7 | 97* | -4 | -33
COC(=O)[C@]12C[C@H](CC(=O)N3CCN(C(=O)C4CC4)CC3)C(=O)N(Cc3cccc4ccccc34)C1=C[C@H](C1CCCC1)O[C@@H]2C | / | / | / | / | / | 5
CCCCCC(=O)NC1CCCCN(Cc2ccc(C)cc2)C1=O (stereo unspecified) | / | / | / | / | / | 11
Fc1ccc(-c2cn(-c3ccccc3)c3[n+]2CCS3)cc1 | 14 | 16 | -12 | 21 | 21 | 15
CC(C)C[C@@H]1COc2cc(N3CCCC3)ccc2S(=O)(=O)N1C | / | / | / | / | / | -22
CCC(=O)N1CCN(c2ccc(NC(=O)c3cc4ccccc4o3)cc2Cl)CC1 | 10 | 25 | 22 | 53 | 15 | 25
CCC(C(=O)NCc1ccccc1)n1c(CSCCOc2ccccc2)nc2ccccc21 (stereo unspecified) | 45 | / | / | / | / | 75*
SMILES | LRH-1 inv ag | NCOA3 inh | NCOA1 inh | Shn3 inh set2 | Gli-Sufu antag | NCOA2 inhibitor
Cc1ccc(-c2nc(CSCC(=O)NCC3CCCO3)c(C)o2)cc1 (stereo unspecified) | -18 | -33 | -9 | -9 | -26 | -3
Cc1cc(C)cc(C(=O)OCCCN(C)C2CN(Cc3cn(Cc4ccc([N+](=O)[O-])cc4)nn3)S(=O)(=O)C2)c1 (stereo unspecified) | / | / | / | / | / | -31
COc1cc(-n2c(C)nc3cc(C(=O)N4CC(C)CC(C)C4)ccc32)cc(OC)c1OC (stereo unspecified) | / | / | / | / | / | -10
COc1cc(C=C2CN(C)C(=O)C2=O)ccc1O | 2 | -14 | -47 | -16 | / | -31
O=C1C=CC(=C(c2ccc(O)cc2)c2ccc(O)cc2)C=C1 | 81* | 53 | 59 | -23 | 1 | 41
CCCCCCCn1c2c(c(=N)c3c1CCC3)CCCC2 | 84* | 79* | 44 | 44 | 90* | 33
O=C1CC(Sc2nnc(-c3ccccc3O)o2)C(=O)N1c1ccccc1 (stereo unspecified) | 5 | 15 | -12 | 93* | 1 | 7
